# From PubChem BioAssay (Tox21)
# Values without a mark were called inactive. Results filed as inconclusive are left out. Where a call stands in place of a potency, no number is given. The source made the active and inactive calls. Unless noted, calls follow the shape of the full dose curve.
# Key:
# [1] = target: Acetylcholinesterase (Homo sapiens) (UniProt P22303); experiment: Acetylcholinesterase (AChE) small molecule antagonists: enzyme-based qHTS assay (AID 1347397); details: Potency: AChE enzyme activity inhibition; outcome: AChE enzyme activity inhibition; also: nearly all actives have a fitted effect of over 55% in size
# How it was run: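 Human recombinant acetylcholinesterase; substrate acetylthiocholine; thiocholine quantified with DTNB (colorimetric). Compound preincubation 30 min RT; reaction 10 min RT.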
# [2] = target: Acetylcholinesterase (Homo sapiens) (UniProt P22303); experiment: Acetylcholinesterase (AChE) small molecule antagonists: fluorescence cell-based qHTS assay (AID 1347398); details: Potency: AChE activity; outcome: AChE activity; also: nearly all actives have a fitted effect of over 50% in size; also: potency is read from the fitted curve at half-maximal effect
# How it was run: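 Thiocholine generated from acetylthiocholine by SH-SY5Y cell AChE is detected with Thiolite Green (Ex/Em 490/520 nm) after 40 min at room temperature, following 30 min compound pretreatment at 37 C.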
# [3] = target: Acetylcholinesterase (Homo sapiens) (UniProt P22303); experiment: Acetylcholinesterase (AChE) small molecule antagonists: enzyme-based qHTS assay with human liver microsomes (AID 1347399); details: Potency: qHTS inhibition; outcome: qHTS inhibition; also: nearly all actives have a fitted effect of over 60% in size
# How it was run: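 Recombinant human AChE (50 mU/mL in the enzyme mix) and human liver microsomes (0.25 mg/mL final) were preincubated with compound and NADPH (0.25 mg/mL final) for 30 min at 37 C. Acetylthiocholine/DTNB was then added; thiocholine was read colorimetrically after 10 min at room temperature.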
# [4] = qHTS assay for small molecule agonists of the p53 signaling pathway (AID 651631); also: nearly all actives have a fitted effect of over 15% in size
# How it was run: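 HCT-116 p53RE-bla reporter line, 16 h compound treatment at 37 °C, then fluorescence after 2 h with B/G FRET substrate.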
# [5] = target: Glucocorticoid receptor (Homo sapiens) (UniProt P04150); experiment: qHTS assay to identify small molecule antagonists of the glucocorticoid receptor (GR) signaling pathway (AID 720692; active = well fitted inhibition curve with a large enough effect in the signal ratio in the repeat runs, not every such curve was filed as active; the % refers to the signal ratio)
# How it was run: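 Dexamethasone (5 nM final) stimulated a stably integrated GRE-beta-lactamase reporter in HeLa cells during 18 h co-incubation with compounds; signal was quantified as fluorescence intensity of B/G FRET substrate after 2 h.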
# [6] = target: Aromatase (Homo sapiens) (UniProt P11511); experiment: qHTS assay to identify aromatase inhibitors (AID 743083; active = well fitted curve in the direction sought with a large enough effect in the repeat runs; an effect the other way counts as inactive or inconclusive; also: series mostly up to about 70 µM; nearly all actives have a fitted effect of over 55% in size)
# [7] = target: Aryl hydrocarbon receptor (Homo sapiens) (UniProt P35869); experiment: qHTS assay to identify small molecule that activate the aryl hydrocarbon receptor (AhR) signaling pathway (AID 743085; active = well fitted curve in the direction sought with a large enough effect in the repeat runs; an effect the other way counts as inactive or inconclusive;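 also: HG2L7.5c1 human HepG2 liver cells with stably integrated DRE-driven firefly reporter; series mostly up to about 70 µM; nearly all actives have a fitted effect of over 15% in size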)
# How it was run: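 Steps: seed HepG2-AhR-luc cells; allow 5 h at 37C; pin-transfer test compound or vehicle; incubate 24 h at 37C; add viability dye (30 min, 37C) and read fluorescence; add luciferase substrate (30 min, RT) and read luminescence.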
# [8] = target: Peroxisome proliferator-activated receptor delta (Homo sapiens) (UniProt Q03181); experiment: qHTS assay to identify small molecule antagonists of the peroxisome proliferator-activated receptor delta (PPARd) signaling pathway (AID 743215; active = well fitted inhibition curve with a large enough effect in the signal ratio in the repeat runs, not every such curve was filed as active; the % refers to the signal ratio;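 also: cells stimulated with agonist L165041 at 300 nM final during compound exposure; series mostly up to about 62 µM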)
# How it was run: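 With L165041 present at 300 nM final, compounds were incubated 17 h at 37 C on PPARd UAS-bla HEK293H cells. A FRET-based beta-lactamase substrate was then applied for 2 h at room temperature and fluorescence intensity recorded.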
# Acetylcholinesterase (Homo sapiens), sequence (P22303 whole entry, looked up): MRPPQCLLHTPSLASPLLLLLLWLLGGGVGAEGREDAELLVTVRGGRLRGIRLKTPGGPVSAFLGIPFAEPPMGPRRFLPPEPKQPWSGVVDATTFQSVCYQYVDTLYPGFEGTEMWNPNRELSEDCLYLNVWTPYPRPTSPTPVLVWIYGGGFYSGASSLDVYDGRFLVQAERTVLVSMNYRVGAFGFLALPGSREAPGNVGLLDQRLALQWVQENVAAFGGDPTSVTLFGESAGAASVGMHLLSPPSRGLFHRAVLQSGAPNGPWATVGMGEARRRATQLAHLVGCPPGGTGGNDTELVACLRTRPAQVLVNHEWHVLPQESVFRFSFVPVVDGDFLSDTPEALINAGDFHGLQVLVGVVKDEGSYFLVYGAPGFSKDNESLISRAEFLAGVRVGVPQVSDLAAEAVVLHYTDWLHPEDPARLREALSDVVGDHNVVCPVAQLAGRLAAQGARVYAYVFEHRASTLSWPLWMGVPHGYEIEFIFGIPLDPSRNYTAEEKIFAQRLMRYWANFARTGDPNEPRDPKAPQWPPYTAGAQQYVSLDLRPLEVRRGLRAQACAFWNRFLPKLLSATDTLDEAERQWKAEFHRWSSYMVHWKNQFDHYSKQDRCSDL
# Peroxisome proliferator-activated receptor delta (Homo sapiens), sequence (Q03181 whole entry, looked up): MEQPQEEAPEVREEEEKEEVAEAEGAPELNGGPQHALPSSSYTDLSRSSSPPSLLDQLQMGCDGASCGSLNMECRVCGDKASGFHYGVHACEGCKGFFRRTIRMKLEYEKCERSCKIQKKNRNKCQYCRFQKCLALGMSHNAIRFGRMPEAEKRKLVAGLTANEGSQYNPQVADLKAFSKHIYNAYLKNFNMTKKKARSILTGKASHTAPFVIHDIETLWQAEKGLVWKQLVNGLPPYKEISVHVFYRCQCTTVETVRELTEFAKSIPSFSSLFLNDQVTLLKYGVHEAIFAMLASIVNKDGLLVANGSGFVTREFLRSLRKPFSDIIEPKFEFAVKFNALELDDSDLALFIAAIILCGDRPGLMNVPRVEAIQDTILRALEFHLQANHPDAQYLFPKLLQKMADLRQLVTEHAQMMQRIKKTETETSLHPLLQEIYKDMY
# Glucocorticoid receptor (Homo sapiens), sequence (P04150 whole entry, looked up): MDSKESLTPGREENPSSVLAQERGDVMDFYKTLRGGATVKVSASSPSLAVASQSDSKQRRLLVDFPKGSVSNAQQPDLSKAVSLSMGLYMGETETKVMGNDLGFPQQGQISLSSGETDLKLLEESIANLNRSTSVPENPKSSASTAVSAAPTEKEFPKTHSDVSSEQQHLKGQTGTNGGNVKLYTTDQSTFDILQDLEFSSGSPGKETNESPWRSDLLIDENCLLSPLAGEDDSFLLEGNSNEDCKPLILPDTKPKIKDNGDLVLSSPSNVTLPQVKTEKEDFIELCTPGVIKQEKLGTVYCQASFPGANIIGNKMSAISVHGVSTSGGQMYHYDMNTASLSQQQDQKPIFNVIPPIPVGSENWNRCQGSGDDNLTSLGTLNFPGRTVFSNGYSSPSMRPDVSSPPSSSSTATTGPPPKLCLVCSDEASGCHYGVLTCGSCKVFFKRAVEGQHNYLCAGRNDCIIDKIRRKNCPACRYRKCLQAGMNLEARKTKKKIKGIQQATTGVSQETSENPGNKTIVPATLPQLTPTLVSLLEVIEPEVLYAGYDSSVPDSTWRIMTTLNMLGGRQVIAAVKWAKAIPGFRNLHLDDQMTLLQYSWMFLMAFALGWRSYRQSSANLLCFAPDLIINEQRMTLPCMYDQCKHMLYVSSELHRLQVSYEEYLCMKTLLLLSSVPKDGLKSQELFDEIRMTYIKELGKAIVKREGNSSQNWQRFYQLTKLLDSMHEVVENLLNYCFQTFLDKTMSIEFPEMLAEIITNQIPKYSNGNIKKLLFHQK
# Aromatase (Homo sapiens), sequence (P11511 whole entry, looked up): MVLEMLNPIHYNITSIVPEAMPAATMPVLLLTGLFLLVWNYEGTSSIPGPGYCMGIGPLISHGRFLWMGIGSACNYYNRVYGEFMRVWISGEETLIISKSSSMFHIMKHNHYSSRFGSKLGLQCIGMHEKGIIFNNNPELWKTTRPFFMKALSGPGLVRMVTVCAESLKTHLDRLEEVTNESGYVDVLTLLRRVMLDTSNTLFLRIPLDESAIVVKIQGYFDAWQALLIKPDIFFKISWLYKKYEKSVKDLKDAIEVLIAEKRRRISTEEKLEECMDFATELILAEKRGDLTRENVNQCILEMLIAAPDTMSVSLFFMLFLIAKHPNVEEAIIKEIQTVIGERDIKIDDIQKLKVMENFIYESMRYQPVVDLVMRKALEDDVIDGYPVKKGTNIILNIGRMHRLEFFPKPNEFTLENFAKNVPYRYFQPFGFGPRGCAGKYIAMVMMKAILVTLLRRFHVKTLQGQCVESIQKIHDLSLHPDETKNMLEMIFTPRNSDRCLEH
# Aryl hydrocarbon receptor (Homo sapiens), sequence (P35869 whole entry, looked up): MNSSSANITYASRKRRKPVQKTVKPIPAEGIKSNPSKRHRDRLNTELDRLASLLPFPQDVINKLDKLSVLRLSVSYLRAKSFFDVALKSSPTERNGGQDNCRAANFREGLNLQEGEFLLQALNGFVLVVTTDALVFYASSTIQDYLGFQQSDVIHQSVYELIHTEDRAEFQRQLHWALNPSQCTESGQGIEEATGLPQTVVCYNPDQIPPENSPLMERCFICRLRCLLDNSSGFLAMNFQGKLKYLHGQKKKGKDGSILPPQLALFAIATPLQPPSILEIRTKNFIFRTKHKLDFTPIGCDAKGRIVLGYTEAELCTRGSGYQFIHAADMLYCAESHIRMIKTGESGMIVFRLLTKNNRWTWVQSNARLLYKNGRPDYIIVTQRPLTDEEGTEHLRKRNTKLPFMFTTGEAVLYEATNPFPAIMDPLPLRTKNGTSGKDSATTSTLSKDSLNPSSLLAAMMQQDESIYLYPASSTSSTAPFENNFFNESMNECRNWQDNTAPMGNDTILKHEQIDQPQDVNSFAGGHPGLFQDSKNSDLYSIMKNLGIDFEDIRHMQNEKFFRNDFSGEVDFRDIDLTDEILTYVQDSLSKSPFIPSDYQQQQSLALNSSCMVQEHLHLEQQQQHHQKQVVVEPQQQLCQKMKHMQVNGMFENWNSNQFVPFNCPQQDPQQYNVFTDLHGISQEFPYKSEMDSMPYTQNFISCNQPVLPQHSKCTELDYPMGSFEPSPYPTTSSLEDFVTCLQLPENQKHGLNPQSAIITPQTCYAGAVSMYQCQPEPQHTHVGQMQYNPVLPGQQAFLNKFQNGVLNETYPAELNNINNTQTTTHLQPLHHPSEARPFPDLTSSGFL
structure (smiles),measurement,setting,value
CCOC(=O)CCc1ccccc1,Potency,[1],inactive
same,Potency,[2],inactive
same,Potency,[3],inactive
CCC(=O)/C=C/c1ccc(OC)cc1,Potency,[1],inactive
same,Potency,[2],inactive
same,Potency,[3],inactive
COC(=O)CC(C(C)=O)C(=O)OC (centres undefined),Potency,[1],inactive
same,Potency,[2],inactive
same,Potency,[3],inactive
Oc1ccc(Nc2ccccc2)cc1,Potency,[1],inactive
same,Potency,[2],inactive
same,Potency,[3],inactive
CS(=O)(=O)c1ccc([C@@H](C[C@H]2CCC(=O)C2)C(=O)Nc2cnccn2)cc1Cl,Potency,[1],inactive
same,Potency,[2],inactive
same,Potency,[3],inactive
C=CCc1ccccc1OCC(O)CNC(C)C (centres undefined),Potency,[1],inactive
same,Potency,[2],inactive
same,Potency,[3],inactive
CC[N+](CC)(CC)CCOc1ccc(/C=C/c2ccccc2)cc1,Potency,[1],inactive
same,Potency,[2],34.7 µM (active)
same,Potency,[3],inactive
CCNC(=O)NCCCOc1cccc(CN2CCCCC2)c1,Potency,[1],inactive
same,Potency,[2],inactive
same,Potency,[3],inactive
O=C(O)c1cc(C(=O)O)c(C(=O)O)cc1C(=O)O,Potency,[1],inactive
same,Potency,[2],inactive
same,Potency,[3],inactive
C1CCC(C(CC2CCCCN2)C2CCCCC2)CC1 (centres undefined),Potency,[1],inactive
same,Potency,[3],inactive
O=CC=C(c1ccccc1)c1ccccc1,Potency,[1],inactive
same,Potency,[2],inactive
same,Potency,[3],inactive
Clc1ccc2c(c1)CCc1cccnc1C2=C1CCNCC1,Potency,[1],inactive
same,Potency,[3],inactive
CC(C)C[C@@H]1[C@H](c2ccccc2)OC(=O)N1CCCN1CCCCCC1,Potency,[1],inactive
same,Potency,[3],inactive
O=C1C=CC(=O)N1,Potency,[1],inactive
same,Potency,[3],inactive
CCCCC(CC)COC(=O)c1ccccc1O (centres undefined),Potency,[1],inactive
same,Potency,[2],inactive
same,Potency,[3],inactive
CN(C)CCC=C1c2ccccc2C=Cc2ccccc21,outcome,[1],inactive
same,outcome,[3],inactive
C=CC(=O)OCC[N+](C)(C)C,Potency,[1],inactive
same,Potency,[3],inactive
CN1CCN2c3ccccc3Cc3ccccc3C2C1 (centres undefined),Potency,[1],inactive
same,Potency,[3],inactive
CN(C(=O)CCCOc1ccc2[nH]c(=O)ccc2c1)C1CCCCC1,Potency,[1],inactive
same,Potency,[3],inactive
CC(C)CCOC(=O)CC(C)C,Potency,[1],inactive
same,Potency,[3],inactive
C[N+]12CCC(CC1)C(OC(=O)C(O)(c1ccccc1)c1ccccc1)C2 (centres undefined),Potency,[4],inactive
same,Potency,[5],inactive
same,Potency,[6],inactive
same,outcome,[7],inactive
same,outcome,[8],inactive
same,Potency,[1],inactive
same,Potency,[2],inactive
same,Potency,[3],inactive
